Results reported in PubChem BioAssay AID1085 (Emory University Molecular Libraries Screening Center, 2008).
Out of some 220,000 compounds screened, about 930 (0.42%) were called active. Only a selection was taken, and actives are over-represented in it overall. Values without a mark were called inactive. No stated cut-off is given here; in the data, active means inhibition above about 50%; inactive means the rest.

target: Glycoprotein 42 (Epstein-Barr virus (strain AG876)) (UniProt Q1HVG2); assay: Epstein-Barr virus gp42 inhibitors, primary screen, biochemical, uHTS, fluorescence polarization (AID 1085); conditions: Fluorescence polarization binding assay, mP read-out; stronger effect = higher value; tested at 21.74 µM
Sequence (Q1HVG2 whole entry, looked up): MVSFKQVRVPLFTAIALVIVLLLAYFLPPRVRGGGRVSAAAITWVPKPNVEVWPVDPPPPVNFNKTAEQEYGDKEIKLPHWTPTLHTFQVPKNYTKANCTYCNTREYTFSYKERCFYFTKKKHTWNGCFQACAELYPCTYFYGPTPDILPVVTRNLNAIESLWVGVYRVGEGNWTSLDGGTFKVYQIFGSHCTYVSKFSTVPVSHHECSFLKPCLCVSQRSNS

| SMILES | inhibition |
| --- | --- |
| CC1=CC(=C(C#N)c2nc3ccccc3s2)C=C(C)N1c1ccc(F)cc1F | 176% (active) |
| O=C(Nc1cn(-c2ccccc2)nc1-c1ccccc1)c1ccccc1 | -10.3% |
| COc1ccc(Cc2nnc(NC(=O)Cc3cccs3)s2)cc1 | 73.9% (active) |
| COc1cccc(N(CC(=O)NCCSc2ccccn2)S(C)(=O)=O)c1 | -23.3% |
| COc1ccc(-n2cnnc2SCC(=O)Nc2cccc([N+](=O)[O-])c2)cc1 | 6.38% |
| COc1ccc(-c2nn(C)c(=O)c3ccccc23)cc1CNC(=O)C1CCCCC1 | -11.8% |
| CN1CCN(CCNC(=O)Nc2ccc([N+](=O)[O-])cc2)CC1 | -6.33% |
| Cn1c(=O)n(C)c2cc(/C=N/NC(=O)c3cccc(Br)c3)ccc21 | -5.32% |
| COC(=O)C1=C(C)Nc2ncnn2C1c1ccco1 (configuration not stated) | 6.95% |
| Clc1cccc(CN2COc3c(cc(Cl)c4cccnc34)C2)c1 | 1.66% |
| O=C(NC1CC1)C1=C[C@H](c2c[nH]c3ccccc23)C[C@H](OCc2ccc(CO)cc2)O1 | -3.29% |
| CCCNc1c(N)c(=O)c1=O | 2.64% |
| Cc1cccc(NC(=O)c2sc3nc4c(c(-c5ccco5)c3c2N)CCC4)c1 | -22.7% |
| O=C(N/N=C/c1ccc([N+](=O)[O-])cc1)c1c[nH]c2ccccc12 | -12.7% |
| O=C(O)COc1ccc(-c2nccc(-c3cccs3)n2)cc1 | 50.4% (active) |
| CC(C)(C)c1ccc(/C=C/C(=O)Nc2ncccn2)cc1 | -8.99% |
| CSc1cc(C)[nH]c(=O)n1 | 6.61% |
| COc1ccc(/C=N/NC(=O)CNC(=O)c2ccc(S(=O)(=O)N3CCCC3)cc2)c(OC)c1 | -7.62% |
| CCc1nnc(NC(=O)Cc2cccs2)s1 | 15.8% |

| SMILES | inhibition |
| --- | --- |
| CCOc1ccc(/C=C(/NC(=O)c2ccccc2)C(=O)NCCC(=O)O)cc1 | 8.99% |
| O=C1c2cccc3c([N+](=O)[O-])ccc(c23)C(=O)N1CC1CCCO1 (configuration not stated) | 64.2% (active) |
| Brc1ccc(-c2csc(N/N=C/c3cccnc3)n2)cc1 | 2.77% |
| O=C(O)CS/C(=C\c1ccc(F)cc1)c1nc2ccccc2s1 | -2.63% |
| O=C(Nc1ccc([N+](=O)[O-])cc1)C1CC12CCC2 (configuration not stated) | 18.7% |
| CC(=O)Nc1ccc(S(=O)(=O)N2CCN(C(=O)c3ccccc3F)CC2)cc1 | -7.73% |
| COc1ccc(-c2nc(CS(=O)CC(=O)NCc3ccccn3)c(C)o2)cc1 (configuration not stated) | 117% (active) |
| O=C(Nc1cccnc1)c1ccc(Cl)c([N+](=O)[O-])c1 | -3.95% |
| CC(C)OC(=O)CN1C(=O)C(=O)c2ccccc21 | -5.73% |
| CCN(c1ccc(NC(=O)COC(=O)CCc2nc3ccccc3n2-c2ccccc2)cc1)C(C)C | -13% |
| Cc1cccc(NC(=S)NC23CN4CN(CN(C4)C2)C3)c1 | -1.99% |
| COc1cc(N2CCCC2)c(OC)cc1/C=C(/C#N)c1cccc(Br)c1 | 112% (active) |
| COC(=O)CCCC1=CC2=CC(=O)C(C)(OC(=O)c3cccs3)C(=O)C2=CN1CC1CC1 (configuration not stated) | 0.53% |
| O=S(=O)(Cc1cc(Sc2ccccc2)nc(-c2ccccc2)n1)c1ccccc1 | 3.74% |
| COc1ccccc1OCC(=O)OCn1c(SC)nnc(C)c1=O | -6.57% |
| Cc1cs/c(=N\N=C\c2ccc(O)cc2)n1Cc1ccco1 | 8.07% |
| Oc1[nH]c2ccc(Br)cc2c1N=Nc1nn[nH]n1 | -11.8% |
| COc1ccc(Cc2n[nH]c(=S)n2NC(=O)Nc2ccc(C)cc2)cc1 | -9.72% |
| COC(=O)CCCC1=CC2=CC(=O)C(C)(OC(=O)c3cccs3)C(=O)C2=CN1CC(C)C (configuration not stated) | 2.99% |

| SMILES | inhibition |
| --- | --- |
| CC(C)Oc1ccc(Oc2ccc(C(F)(F)F)cn2)cc1 | 6.36% |
| CSc1ccccc1NC(=O)CN(C)CC(=O)Nc1cccc(Br)c1 | -0.02% |
| CC(C)CCN1CCN(C/C=C/c2ccco2)CC1CCO (configuration not stated) | 0.69% |
| COCCNC(=O)Nc1ccc2nc(-c3ccco3)c(-c3ccco3)nc2c1 | 52.7% (active) |
| NC(=O)c1sc2nc3c(c(-c4ccccc4)c2c1N)CCC3 | 68.4% (active) |
| COc1ccc(-c2ccc(CNCCCN3CCOCC3)o2)cc1Cl | -7.89% |
| Cc1cccn2c(=O)c(/C=C3\SC(=S)N(CC(C)C)C3=O)c(NCCCOC(C)C)nc12 | 137% (active) |
| CC1CCCN(S(=O)(=O)c2ccc(N(C(=O)c3cnccn3)C(C(=O)NC3CCCCC3)c3cccs3)cc2)C1 (configuration not stated) | -17.8% |
| COC(=O)c1sc(=S)n(-c2ccccc2)c1N | -22.9% |
| CCOCCCN(C(=O)Cn1nnc(-c2ccc(OC)c(OC)c2)n1)C(CC)C(=O)NC1CCCC1 (configuration not stated) | 2.09% |
| COc1ccc(C2=CC(c3cccc(OC)c3)n3nnnc3N2)cc1 (configuration not stated) | -13.3% |
| CC(=O)c1ccccc1NC(=O)CC1(CC(=O)O)CCCCC1 | -14.7% |
| Cc1ccc(C(=O)COC(=O)CCCC(=O)NC2CCCCC2)cc1[N+](=O)[O-] | 4.86% |
| CCOC(=O)c1sc(NC(=O)CSc2nc(C)cc(C(F)(F)F)n2)c(C#N)c1C | -17.3% |
| N#C/C(=C\c1ccccc1C(F)(F)F)C(=O)Nc1ccccc1F | -19.9% |
| CCn1c(COc2ccccc2)nnc1SCC(=O)NCc1ccco1 | 2.39% |
| C=CCn1c(SCC(=O)Nc2nc3ccccc3s2)nnc1-c1ccccc1O | -0.36% |
| CCN(CC)C(=O)Oc1ccc(Br)cc1C(=O)Nc1ccc(F)c(Cl)c1 | -10.6% |
| FC(F)(F)Oc1ccc(-c2cn3cccnc3n2)cc1 | -6.62% |
